This note sets out measurements from ChEMBL document CHEMBL1157539, “Thousands of chemical starting points for antimalarial lead identification” (Nature, 2010).

Format in all cases: functional
Assay [1] relates to Plasmodium falciparum. Description: GSK_TCMDC: Inhibition of Plasmodium falciparum 3D7 in whole red blood cells, using parasite LDH activity as an index of growth. Test compounds present at 2uM.
The subject of assay [2] is Plasmodium falciparum. Description: GSK_TCMDC: Inhibition of Plasmodium falciparum Dd2 in whole red blood cells, using parasite LDH activity as an index of growth. Test compounds present at 2uM.
Assay [3] has as its system HepG2. Description: GSK_TCMDC: Percent inhibition of human HepG2 cell line. Test compounds present at 10uM.

For orientation: Inhibition means the relative decrease from the control value, in per cent. The low end stands for a weak effect, the high end for a strong effect. On to `Cn1cncc1C(=O)Nc1cccc(-c2ccc(-c3nc4cc(F)ccc4[nH]3)cc2)c1`, for which the values for the Inhibition in assay [1], in assay [2] and in assay [3] were 100%, 31% and 0%, respectively.

In the case of `O=C(NC1CCN(Cc2ccccc2O)C1)c1cccc(C(F)(F)F)c1.O=C(O)C(F)(F)F` (stereo not given), the values for the Inhibition in assay [1], in assay [2] and in assay [3] were 98%, 62% and 0%, respectively.

In the case of `CC(=O)Nc1ccc2[nH]cc(C3CCN(CC4CCC(NC(=O)/C=C/c5ccc(Cl)c(Cl)c5)CC4)CC3)c2n1` (stereo not given), the Inhibition in assay [1] was determined as 100%; in assay [2] it was 79%; in assay [3], 17%.

Regarding `CC[C@H](NC(=O)c1c(CN2CCC(N3CCCCC3)CC2)c(-c2ccccc2)nc2c(Cl)c(O)ccc12)c1ccccc1.Cl`, the Inhibition in assay [1] is given as 100%; in assay [2], 66%; in assay [3], 0%.

Take `Fc1ccc2[nH]c(-c3ccccc3)nc2c1CN1CCC(N2CCCC2)CC1.O=CO`: the Inhibition stood at 100% in assay [1], 30% in assay [2] and 2% in assay [3].

As for `O=C(c1cc2c(s1)-c1cccc(Cl)c1SC2)N1CCN(c2ccncc2)CC1`, the Inhibition is on record as 94% in assay [1], 36% in assay [2] and 45% in assay [3].

`COc1cc(-c2nc(-c3ccccc3)c(-c3ccccc3)[nH]2)cc(OC)c1O`: the Inhibition in assay [1] was 100%; in assay [2] it was 90%; in assay [3], 5%.

Take `Cc1ccc2nc(-c3ccc(C(=O)NCc4ccc(Cl)c(Cl)c4)cc3)[nH]c2c1C`: the results for the Inhibition in assay [1], in assay [2] and in assay [3] were 96%, 26% and 19%, respectively.

On to `COCCN1CCC(CNCC(C)(C)c2nc(-c3ccc(Cl)c(O)c3)c(-c3ccncc3)[nH]2)CC1.Cl`, for which the values for the Inhibition in assay [1], in assay [2] and in assay [3] were 100%, 2% and 0%, respectively.

Take `COc1ccccc1C(C)NCC(=O)Nc1cccc(C(=O)Nc2cccc(C(F)(F)F)c2)c1` (stereo not given): the results for the Inhibition in assay [1], in assay [2] and in assay [3] were 91%, 39% and 34%, respectively.
